As usually defined, the Inhibition is the change of the read-out against control, counted positive when it falls. Read a low Inhibition as a weak effect.

In this experiment the test system is Plasmodium falciparum. Briefly: GSK_TCMDC: Inhibition of Plasmodium falciparum Dd2 in whole red blood cells, using parasite LDH activity as an index of growth. Test compounds present at 2uM. In kind it is functional.
Regarding `O=S(=O)(Nc1ccc(CCN2CCCCC2CCN2CCCC2)cc1)c1cccc2cccnc12` (stereo not drawn), the Inhibition stood at 0%.

With `Cl.O=C(NC1CCN(CC2(c3ccc(Cl)cc3)CCCCC2)CC1)c1cc[nH]n1`, the Inhibition came to 96%.

Compound `CCn1c(C2CCN(CCC3CCN(C(=O)/C=C/c4ccc(Cl)c(Cl)c4)CC3)CC2)nc2ccccc21` came in with an Inhibition of 0%.

In the case of `CCN(CC)CCN(Cc1ccc(-c2ccc(C(F)(F)F)cc2)cc1)C(=O)Cn1cc(Cc2cnn(C)c2)c(=O)nc1/C=C/c1ccc(F)cc1.O=C(O)C(O)C(O)C(=O)O`, the Inhibition was 91%.

The compound `c1ccc(-c2csc(Nc3nc4cc5c(cc4s3)OCO5)n2)nc1` came in with an Inhibition of 99%.

`CC(C)NCc1ccc(-c2ccc(-c3nc4cc(F)ccc4[nH]3)cc2)cc1.O=C(O)C(F)(F)F`: the Inhibition worked out at 100%.

`Clc1ccc(CNC2CCN(CC3CCCCC3)CC2)cc1.O=C(O)C(F)(F)F` yielded an Inhibition of 15%.

Consider `CC(C)c1cc2c(ccc3nc(N)nc(N)c32)o1`, for which the Inhibition stood at 37%.

The compound `CCCCCc1cc(OCCN(C)C)cc2c1C(=O)CC(C)(C)O2.Cl` registered an Inhibition of 0%.

On to `CS(=O)(=O)c1ccc(CNCc2ccc(-c3cccc(-c4nc5ccccc5[nH]4)c3)cc2)cc1.O=C(O)C(F)(F)F`, for which the Inhibition is reported as 88%.

As for `CN1CCN(c2cc(NC(=O)Nc3ccc(-c4ccncc4)c(Cl)c3)ccc2Br)CC1`, the Inhibition came to 99%.

Consider `CC1(C)Cc2c([nH]c3ccccc23)C(CCCCCCCCC2=NC(C)(C)Cc3c2[nH]c2ccccc32)=N1.Cl`, for which the Inhibition was 88%.

Consider `Cc1ccc(C)c(S(=O)(=O)Nc2ccc(Br)cc2C(=O)Nc2cccc(C(F)(F)F)c2)c1`, for which the Inhibition was 98%.

(Values after ChEMBL document CHEMBL1157539, “Thousands of chemical starting points for antimalarial lead identification” (Nature, 2010).)
